In PubChem BioAssay (NCI) one finds growth data, which are given here for 15 compounds.

The structures appear in SMILES notation. The panel holds about 83,000 compounds, 20% with a hit somewhere; the sample as a whole holds those more often.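 Cell lines were cultured in 96-well plates, exposed to a single compound concentration, and assessed for percent growth 48 hours later.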 A number with no mark means an inactive call. The source made the active and inactive calls. Rule for the calls: active = growth percent below 10; inactive = the rest.

Experiment in all cases: NCI-60 one-dose screen, 48 h (100 = growth as untreated, 0 = no growth, -100 = all killed)
Conditions in all cases: 10 µM unless noted

Assay [1] deals with SK-MEL-2 melanoma.
Assay [2] deals with EKVX NSCLC.
Assay [3] relates to SN12C renal.
The test system of assay [4] is UO-31 renal.
Assay [5] deals with TK-10 renal.
For assay [6], the system named is ACHN renal.
Assay [7] relates to CAKI-1 renal.
For assay [8], the system named is A498 renal.
The test system of assay [9] is MOLT-4 leukemia.
In assay [10] the test system is SR leukemia.
Assay [11] deals with RPMI-8226 leukemia.
For assay [12], the system named is OVCAR-5 ovarian.
Assay [13] relates to OVCAR-4 ovarian.
Assay [14] has as its system IGROV1 ovarian.
Assay [15] concerns OVCAR-3 ovarian.
Assay [16] concerns HS 578T breast.
Assay [17] has as its system NCI/ADR-RES ovarian.
Assay [18] deals with OVCAR-8 ovarian.
Assay [19] deals with SK-OV-3 ovarian.
Assay [20] has as its system CCRF-CEM leukemia.

In the case of `CCN1C(=O)N(CC)C2C1NN=c1s/c(=C\c3ccccn3)c(=O)n12` (stereo not drawn), the growth in assay [1] was 39.9%; in [2], 61.7%; in assay [3], 40.7%; in assay [4] it was 43.8%; in [5], 51.2%; in assay [6], 43.4%. Moreover, the growth in assay [7] was 30.2%; in assay [8], -29.2% (active); in [9], 42.5%; in assay [10] it was 5.28% (active); in assay [11], 22.5%; in assay [12] it was 58.9%. Besides, the growth in assay [13] was 50.2%; in assay [14], 43.7%; in [15] it was 2.57% (active); in assay [16], 7.13% (active); in assay [17], 2.1% (active).
For the compound `CCN1C(=O)N(CC)C2Nn3c(s/c(=C4\C(=O)N(C5CCCC5)c5ccccc54)c3=O)=NC21` (stereo not drawn), the growth in [1] is 75.9%; in assay [2], 59.7%; in assay [3], 70.6%; in [4], 51.7%; in assay [5], 88.1%; in assay [6], 59.2%. Also, the growth in [7] was 32.6%; in [8], 30.8%; in assay [9] it was 84.4%; in [10] it was 34.8%; in assay [11], 54.1%; in assay [18], 60.2%. In addition, the growth in [12] is 77.5%; in assay [13] it was 55.7%; in [14], 67.3%; in assay [15], 40.8%; in [16], 62%; in assay [17] it was 10.9%.
Consider `COc1ccc(NC(=O)/N=c2\oc3c(OC)cccc3cc2-c2cc3ccccc3[nH]2)cc1`, for which the growth is 75.9% in assay [1]; 72.3% in assay [2]; 78.1% in assay [3]; 90.4% in assay [4]; 42% in assay [5]; 34.9% in assay [6]. Also, the growth in assay [7] was 49%; in assay [8] it was 75%; in assay [9], 112%; in assay [10], 107%; in assay [11] it was 173%; in assay [18], 49.1%. The growth in [12] was 88.3%; in assay [13], 69.8%; in assay [14], 50%; in assay [15] it was 64.4%; in assay [16], 7.84% (active); in assay [17] it was 57.7%.
As for `COc1ccc(NC(=S)/N=c2\oc3c(OC)cccc3cc2-c2cc3ccccc3[nH]2)cc1`, the growth in assay [1] is 90.2%; in [2], 79.6%; in assay [3], 84.7%; in [4] it was 95.2%; in assay [5] it was 96%; in assay [6], 44.8%. Also, the growth was 28.3% in assay [7]; 87.9% in assay [8]; 99.1% in [9]; 103% in [10]; 105% in [11]; 54.8% in assay [18]. The growth was 91.5% in [12]; 56.4% in [13]; 69.4% in assay [19]; 63.1% in assay [14]; 79.7% in assay [15]; 36.4% in [16]. For the same compound, in assay [17], the growth was 56.7%.
As to `CCN1C(=O)N[C@H]2[C@@H]3NC(=O)c4ccc(Cl)n4[C@@H]3C[C@]21O`, the growth in assay [1] is -37% (active); in assay [2], 10.8%; in [3], -1.6% (active); in [4] it was 37.3%; in [5], 4.37% (active); in assay [6], 14.9%. Further, the growth was 31% in [7]; -7.16% (active) in assay [20]; 0.842% (active) in assay [9]; -21.2% (active) in [11]; 1.27% (active) in assay [18]; 24.5% in assay [12]. In addition, the growth in assay [13] is 3.02% (active); in assay [19], 28.6%; in assay [14], 1.44% (active); in [15], 2.22% (active); in [16] it was -10.9% (active); in assay [17], 76.4%.
For `O=c1cc(C2NCCc3c2[nH]c2ccccc32)c2c(ccc3ccccc32)o1` (stereo not drawn), the growth is 36.2% in assay [1]; 87.5% in assay [3]; 26.2% in [4]; 71.7% in [5]; 31.7% in [6]; 15.5% in [7]. The growth in [8] was 46.3%; in assay [20], 77.8%; in [9], 75.1%; in assay [10], 51.3%; in assay [11] it was 73.6%; in [18], 60.1%. Further, the growth in [12] is 78.3%; in assay [13], 62.3%; in assay [19], 5.15% (active); in [14], 33.4%; in assay [15], 95.1%; in [16], 55.9%. Also, the growth in assay [17] is 78.7%.
For the compound `CC1=CNNc2c3ncnc-3ncn21`, the growth was 111% in assay [1]; 105% in assay [3]; 90.6% in [4]; 105% in assay [5]; 99.8% in assay [6]; 102% in [7]. For the same compound, the growth in assay [8] was 95.7%; in assay [20], 96.1%; in [9] it was 91.9%; in [10], 97.4%; in [11], 103%; in assay [18], 107%. Further, the growth is 101% in assay [12]; 111% in [13]; 103% in [19]; 108% in assay [14]; 105% in assay [15]; 110% in assay [16]. Besides, in assay [17], the growth is 105%.
As to `COc1cc(/C=C/C(=O)c2ccccc2O)ccc1OCCCOc1cc2c(cc1OC)C(=O)N1CCC[C@H]1C=N2`, the growth in [1] was -61.1% (active); in assay [3], 6.22% (active); in [4], -54.5% (active); in assay [5], -27.9% (active); in [6], -13.8% (active); in assay [7], -35.3% (active). For the same compound, the growth in assay [8] was -68.4% (active); in [20], 5.24% (active); in [9] it was -11.2% (active); in assay [10], -13.8% (active); in [11] it was -21.7% (active); in assay [18], 18.1%. The growth in [12] was 0.483% (active); in assay [13], -2.17% (active); in assay [19], 33.1%; in assay [14], -65.8% (active); in [15], -3.51% (active); in [16], 37.8%. Besides, in assay [17], the growth was 19.3%.
For the compound `O=C(CNC(=O)c1cccc2ccccc12)Nc1ccccc1Oc1ccccc1`, the growth in assay [1] is 34.8%; in [3] it was 21.8%; in assay [4] it was 33.8%; in assay [5], 19.8%; in assay [6] it was 29.9%; in assay [7], 31.6%. Moreover, the growth in [8] was -14.9% (active); in assay [20], 18.3%; in [9], 24.2%; in [10], 13.1%; in assay [11] it was 19.8%; in assay [18] it was 13.4%. Besides, the growth is 52.4% in [12]; 36% in [13]; 23.3% in assay [19]; 32.1% in assay [14]; -30.5% (active) in assay [15]; 29.9% in assay [16]. In addition, the growth in assay [17] is 10.3%.
For `COc1cccc(-n2cc(-c3nc(Cl)c4ccccc4n3)nn2)c1`, the growth was 89.5% in assay [1]; 95.2% in assay [3]; 78.3% in [4]; 105% in assay [5]; 112% in assay [6]; 99.1% in assay [7]. In addition, the growth in assay [8] was 72.9%; in assay [20], 103%; in [9], 104%; in assay [10] it was 97.9%; in assay [11] it was 97.7%; in assay [18], 109%. Moreover, the growth in assay [12] is 109%; in assay [13] it was 98.7%; in assay [19], 117%; in [14] it was 96.5%; in assay [15], 105%; in assay [16] it was 110%. For the same compound, the growth in assay [17] is 97.4%.
Take `CC(=O)OCC1OC(OCC2OC(OC(C)=O)C(OC(C)=O)C(OC(C)=O)C2OC(C)=O)C(OC(C)=O)C(OC(C)=O)C1OC(C)=O` (stereo not drawn): the growth was 107% in assay [1]; 95.1% in assay [3]; 95.4% in [4]; 106% in assay [5]; 94.7% in [6]; 94.7% in assay [7]. Further, the growth in assay [8] was 87%; in assay [20], 99.6%; in assay [9], 104%; in assay [10], 98%; in assay [11], 99.3%; in [18], 95.2%. In addition, the growth in [12] is 101%; in assay [13], 107%; in assay [19], 89.9%; in [14], 106%; in [15], 109%; in [16] it was 97.2%. Also, the growth in assay [17] was 101%.
Turning to `Clc1ccc([I+]c2ccc(Cl)cc2Cl)c(Cl)c1`, the growth is 77.4% in assay [1]; 33.3% in [3]; -50.8% (active) in assay [4]; -82.4% (active) in [5]; 29.6% in [6]; 27% in assay [7]. Also, the growth is 69.9% in [8]; -1.96% (active) in assay [20]; -6.5% (active) in assay [9]; 22.8% in [10]; -25.7% (active) in assay [11]; -1.2% (active) in assay [18]. In addition, the growth in assay [12] is -25.9% (active); in assay [13], 0.221% (active); in assay [19], 96.7%; in [14] it was 39.7%; in assay [15], -75.5% (active); in assay [16] it was 79%. In [17], the growth is 79.4%.
`O=c1[nH]c(-c2cn(-c3ccc(Cl)cc3)nn2)nc2ccccc12`: the growth in assay [1] was 77.2%; in assay [3], 71.9%; in [4], 46.1%; in [5], 80.6%; in assay [6], 42.5%; in assay [7], 84.2%. In addition, the growth is 24.7% in assay [8]; 98.6% in [20]; 93.7% in assay [9]; 80.4% in assay [10]; 83.5% in assay [11]; 48.5% in [18]. The growth in assay [12] was 102%; in assay [13] it was 36%; in [19] it was 38.9%; in assay [14], 74.1%; in assay [15] it was 85.4%; in assay [16] it was 37%. Further, the growth in [17] is 63.9%.
Turning to `Cc1sc(N=Nc2ccc(N(C)C)cc2)[n+]([O-])c1C`, the growth was 114% in [1]; 96.7% in assay [3]; 82.4% in assay [4]; 104% in assay [5]; 104% in assay [6]; 110% in [7]. Besides, the growth in assay [8] was 88.1%; in assay [20] it was 104%; in assay [9], 103%; in assay [10] it was 98.2%; in assay [11], 106%; in assay [18], 101%. For the same compound, the growth was 107% in assay [12]; 94.2% in [13]; 104% in [19]; 93.4% in assay [14]; 96% in assay [15]; 96.3% in assay [16].
Consider `Nc1nc(-c2cc3ccccc3o2)cc(=O)c(=O)[nH]1`, for which the growth in [1] is 98.9%; in assay [2] it was 99.7%; in assay [3] it was 106%; in assay [4], 110%; in assay [5] it was 103%; in [6], 94.3%. In addition, the growth is 91.9% in assay [7]; 84.2% in assay [20]; 96.6% in assay [9]; 90.9% in assay [10]; 107% in [18]; 105% in assay [12]. Besides, the growth in [13] is 102%; in [19], 96.7%; in assay [14], 100%; in assay [15], 102%; in assay [16] it was 88.2%; in assay [17] it was 109%.
